These results are taken from publication PMC5540273 (PLoS ONE, 2017).

Molecules are shown by their SMILES.
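Also: kd values determined as follow-up on hits from a single-replicate KINOMEscan panel screen.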

In the first experiment the test system is EGFR.
Regarding `Cl.NC(=O)c1cccc(Nc2nccc(Nc3ccc(Oc4cccc(Cl)c4)c(Cl)c3)n2)c1` [GW659008], the affinity, expressed as Kd, was 120 nM.

On to `Cn1cncc1-c1ccc2ncnc(Nc3ccc(OCc4ccccc4)cc3)c2c1` [GW320571], for which the affinity, expressed as Kd, was 49 nM.

As to `Cl.O=C(Nc1cccc(-c2nn3ncccc3c2-c2ccnc(Nc3cccnc3)n2)c1)c1c(F)cccc1F` [GSK312879], the Kd came out at 38 nM.

Another experiment concerns T1, ERK4.
T1 construct: gene MAPK4
In turn, `Cc1cccc(-c2nc(C)cc(Nc3ccncc3)n2)n1` [GSK257997] yielded a Kd of over 10000 nM.

In turn, `O=C(Nc1n[nH]c2nc(-c3nccs3)c(Br)cc12)C1CCCC1` [SB-742609] showed a Kd of over 10000 nM.

Consider `CS(=O)(=O)c1ccc(-c2nc3n(c2-c2ccncc2)CCC3)cc1` [SKF-105942], for which the Kd is over 10000 nM.

One may read the Kd as a measure of binding affinity in units of concentration. A lower Kd goes with a tighter complex.
